PMC5540273 (PLoS ONE, 2017)

What was measured:
Settings in all cases: concentration: 1 μM, replicates: in singlicate; n = 1
[1] = test system: DAPK1
[2] = test system: DAPK2
[3] = test system: DAPK3
[4] = test system: T1, DCAMKL1
T1 construct: gene DCLK1

[5] = test system: T2, DCAMKL2
T2 construct: gene DCLK2

[6] = test system: T3, DCAMKL3
T3 construct: gene DCLK3

[7] = test system: DDR1
[8] = test system: DDR2
[9] = test system: T4, DLK
T4 construct: gene MAP3K12

[10] = test system: T5, DMPK2
T5 construct: gene CDC42BPG

[11] = test system: DMPK
[12] = test system: T6, DRAK1
T6 construct: gene STK17A

[13] = test system: T7, DRAK2
T7 construct: gene STK17B

[14] = test system: DYRK1A
[15] = test system: DYRK1B
[16] = test system: DYRK2
[17] = test system: EGFR
[18] = test system: EIF2AK1
[19] = test system: EPHA1
[20] = test system: EPHA2
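Also: KINOMEscan kinase panel screen.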

Q: How did the “%Inh” value [1] turn out when Nc1nccc(-c2c(-c3ccc(F)cc3)ncn2C2CCN(CC(F)(F)F)CC2)n1 [SB-236560] was run?
A: 20%

Q: What about the “%Inh” value [2] of the same compound?
A: 0%

Q: And the “%Inh” value [3]?
A: 0%

Q: And the “%Inh” value [4]?
A: 0%

Q: What about the “%Inh” value [5] of the same compound?
A: 0%

Q: And the “%Inh” value [6]?
A: 18%

Q: And the “%Inh” value [7]?
A: 90.8%

Q: And the “%Inh” value [8]?
A: 76%

Q: And the “%Inh” value [9]?
A: 17%

Q: What about the “%Inh” value [10] of the same compound?
A: 12%

Q: And the “%Inh” value [11]?
A: 11%

Q: What about the “%Inh” value [12] of the same compound?
A: 0%

Q: And the “%Inh” value [13]?
A: 1%

Q: What about the “%Inh” value [14] of the same compound?
A: 5%

Q: And the “%Inh” value [15]?
A: 28%

Q: What about the “%Inh” value [16] of the same compound?
A: 0%

Q: And the “%Inh” value [17]?
A: 29%

Q: What about the “%Inh” value [18] of the same compound?
A: 20%

Q: What about the “%Inh” value [19] of the same compound?
A: 0%

Q: What about the “%Inh” value [20] of the same compound?
A: 0%

Q: Which results are given for O=C(Nc1n[nH]c2cc(-c3cccc(F)c3)ccc12)C1CC1 [SB-735464]?
A: %Inh [1]: 1%; %Inh [2]: 11%; %Inh [3]: 0%; %Inh [4]: 11%; %Inh [5]: 0%; %Inh [6]: 0%; %Inh [7]: 4%; %Inh [8]: 8%; %Inh [9]: 0%; %Inh [10]: 0%; %Inh [11]: 0%; %Inh [12]: 7%; %Inh [13]: 0%; %Inh [14]: 10%; %Inh [15]: 0%; %Inh [16]: 16%; %Inh [17]: 0%; %Inh [18]: 0%; %Inh [19]: 25%; %Inh [20]: 0%

Q: With NCC(NC(=O)c1cc(-c2cn[nH]c2)c(-c2ccnc3[nH]ccc23)s1)c1ccccc1.O=C(O)C(F)(F)F.O=C(O)C(F)(F)F (centres unmarked) [GSK1325775] as the compound, how does the “%Inh” value [1] read?
A: 71%

Q: And the “%Inh” value [2]?
A: 37%

Q: And the “%Inh” value [3]?
A: 87%

Q: And the “%Inh” value [4]?
A: 6%

Q: What about the “%Inh” value [5] of the same compound?
A: 0%

Q: And the “%Inh” value [6]?
A: 0%

Q: And the “%Inh” value [7]?
A: 0%

Q: And the “%Inh” value [8]?
A: 43%

Q: And the “%Inh” value [9]?
A: 37%

Q: What about the “%Inh” value [10] of the same compound?
A: 89%

Q: And the “%Inh” value [11]?
A: 95.8%

Q: And the “%Inh” value [12]?
A: 90.6%

Q: And the “%Inh” value [13]?
A: 0%

Q: What about the “%Inh” value [14] of the same compound?
A: 44%

Q: What about the “%Inh” value [15] of the same compound?
A: 35%

Q: What about the “%Inh” value [16] of the same compound?
A: 79%

Q: What about the “%Inh” value [17] of the same compound?
A: 4%

Q: And the “%Inh” value [18]?
A: 0%

Q: What about the “%Inh” value [19] of the same compound?
A: 13%

Q: And the “%Inh” value [20]?
A: 0%

Q: O=C(Nc1cccc(-c2nn3ncccc3c2-c2ccnc(Nc3cccc(C(F)(F)F)c3)n2)c1)c1c(F)cccc1F [GSK299495] was tested. Which “%Inh” value [1] did it give?
A: 0%

Q: And the “%Inh” value [2]?
A: 0%

Q: What about the “%Inh” value [3] of the same compound?
A: 1%

Q: What about the “%Inh” value [4] of the same compound?
A: 13%

Q: What about the “%Inh” value [5] of the same compound?
A: 0%

Q: What about the “%Inh” value [6] of the same compound?
A: 4%

Q: What about the “%Inh” value [7] of the same compound?
A: 100%

Q: And the “%Inh” value [8]?
A: 56%

Q: And the “%Inh” value [9]?
A: 41%

Q: And the “%Inh” value [10]?
A: 92.6%

Q: And the “%Inh” value [11]?
A: 0%

Q: What about the “%Inh” value [12] of the same compound?
A: 4%

Q: What about the “%Inh” value [13] of the same compound?
A: 0%

Q: What about the “%Inh” value [14] of the same compound?
A: 14%

Q: And the “%Inh” value [15]?
A: 0%

Q: And the “%Inh” value [16]?
A: 0%

Q: What about the “%Inh” value [17] of the same compound?
A: 99.1%

Q: And the “%Inh” value [18]?
A: 18%

Q: And the “%Inh” value [19]?
A: 41%

Q: What about the “%Inh” value [20] of the same compound?
A: 0%

Q: O=C1Cc2cc(Nc3nc(NCc4cccc(S(=O)(=O)C(F)(F)F)c4)ncc3C(F)(F)F)ccc2N1 was tested. Which “%Inh” value [1] did it give?
A: 0%

Q: And the “%Inh” value [2]?
A: 0%

Q: And the “%Inh” value [3]?
A: 0%

Q: And the “%Inh” value [4]?
A: 15%

Q: And the “%Inh” value [5]?
A: 0%

Q: And the “%Inh” value [6]?
A: 12%

Q: What about the “%Inh” value [7] of the same compound?
A: 0%

Q: What about the “%Inh” value [8] of the same compound?
A: 11%

Q: What about the “%Inh” value [9] of the same compound?
A: 33%

Q: What about the “%Inh” value [10] of the same compound?
A: 19%

Q: What about the “%Inh” value [11] of the same compound?
A: 5%

Q: And the “%Inh” value [12]?
A: 6%

Q: And the “%Inh” value [13]?
A: 0%

Q: What about the “%Inh” value [14] of the same compound?
A: 13%

Q: What about the “%Inh” value [15] of the same compound?
A: 26%

Q: And the “%Inh” value [16]?
A: 0%

Q: And the “%Inh” value [17]?
A: 0%

Q: What about the “%Inh” value [18] of the same compound?
A: 0%

Q: And the “%Inh” value [19]?
A: 19%

Q: And the “%Inh” value [20]?
A: 3%

Q: With CCCCCc1nc2c(N)ncnc2n1CCCCC [SKF-97255] as the compound, how does the “%Inh” value [1] read?
A: 0%

Q: And the “%Inh” value [2]?
A: 0%

Q: What about the “%Inh” value [3] of the same compound?
A: 0%

Q: And the “%Inh” value [4]?
A: 23%

Q: And the “%Inh” value [5]?
A: 0%

Q: And the “%Inh” value [6]?
A: 5%

Q: What about the “%Inh” value [7] of the same compound?
A: 0%

Q: And the “%Inh” value [8]?
A: 21%

Q: What about the “%Inh” value [9] of the same compound?
A: 0%

Q: What about the “%Inh” value [10] of the same compound?
A: 0%

Q: And the “%Inh” value [11]?
A: 0%

Q: What about the “%Inh” value [12] of the same compound?
A: 0%

Q: What about the “%Inh” value [13] of the same compound?
A: 11%

Q: What about the “%Inh” value [14] of the same compound?
A: 0%

Q: What about the “%Inh” value [15] of the same compound?
A: 0%

Q: And the “%Inh” value [16]?
A: 27%

Q: What about the “%Inh” value [17] of the same compound?
A: 0%

Q: And the “%Inh” value [18]?
A: 0%

Q: What about the “%Inh” value [19] of the same compound?
A: 0%

Q: And the “%Inh” value [20]?
A: 0%

Q: With COC(=O)Nc1nc2cc(Oc3ccc(NC(=O)Nc4cc(F)ccc4F)cc3)ccc2[nH]1.Cl [GW701424] as the compound, how does the “%Inh” value [1] read?
A: 0%

Q: And the “%Inh” value [2]?
A: 0%

Q: What about the “%Inh” value [3] of the same compound?
A: 8%

Q: What about the “%Inh” value [4] of the same compound?
A: 11%

Q: What about the “%Inh” value [5] of the same compound?
A: 0%

Q: And the “%Inh” value [6]?
A: 17%

Q: What about the “%Inh” value [7] of the same compound?
A: 100%

Q: What about the “%Inh” value [8] of the same compound?
A: 99.2%

Q: And the “%Inh” value [9]?
A: 0%

Q: And the “%Inh” value [10]?
A: 1%

Q: What about the “%Inh” value [11] of the same compound?
A: 0%

Q: And the “%Inh” value [12]?
A: 2%

Q: What about the “%Inh” value [13] of the same compound?
A: 0%

Q: What about the “%Inh” value [14] of the same compound?
A: 5%

Q: And the “%Inh” value [15]?
A: 6%

Q: And the “%Inh” value [16]?
A: 0%

Q: What about the “%Inh” value [17] of the same compound?
A: 35%

Q: And the “%Inh” value [18]?
A: 0%

Q: And the “%Inh” value [19]?
A: 11%

Q: And the “%Inh” value [20]?
A: 63%

Q: What does the source list for c1ccc(-c2cc(-c3c[nH]nc3-c3ccccn3)ccn2)cc1 [GW576604]?
A: %Inh [1]: 8%; %Inh [2]: 0%; %Inh [3]: 22%; %Inh [4]: 0%; %Inh [5]: 23%; %Inh [6]: 12%; %Inh [7]: 0%; %Inh [8]: 24%; %Inh [9]: 26%; %Inh [10]: 0%; %Inh [11]: 0%; %Inh [12]: 11%; %Inh [13]: 0%; %Inh [14]: 4%; %Inh [15]: 0%; %Inh [16]: 0%; %Inh [17]: 17%; %Inh [18]: 0%; %Inh [19]: 0%; %Inh [20]: 0%

Q: For Cc1cn2c(=O)cc(N3CCOCC3)nc2n1Cc1cccc(Cl)c1Cl [GSK2334006], which “%Inh” value [1] is on record?
A: 13%

Q: What about the “%Inh” value [2] of the same compound?
A: 19%

Q: And the “%Inh” value [3]?
A: 22%

Q: What about the “%Inh” value [4] of the same compound?
A: 0%

Q: What about the “%Inh” value [5] of the same compound?
A: 0%

Q: And the “%Inh” value [6]?
A: 0%

Q: And the “%Inh” value [7]?
A: 30%

Q: What about the “%Inh” value [8] of the same compound?
A: 14%

Q: And the “%Inh” value [9]?
A: 21%

Q: And the “%Inh” value [10]?
A: 15%

Q: And the “%Inh” value [11]?
A: 12%

Q: And the “%Inh” value [12]?
A: 0%

Q: And the “%Inh” value [13]?
A: 12%

Q: What about the “%Inh” value [14] of the same compound?
A: 20%

Q: What about the “%Inh” value [15] of the same compound?
A: 36%

Q: What about the “%Inh” value [16] of the same compound?
A: 0%

Q: And the “%Inh” value [17]?
A: 45%

Q: What about the “%Inh” value [18] of the same compound?
A: 2%

Q: What about the “%Inh” value [19] of the same compound?
A: 51%

Q: What about the “%Inh” value [20] of the same compound?
A: 21%

Q: Which “%Inh” value [1] does the source give for O=C(NCCCN1CCOCC1)c1cccc(Nc2nccc(Nc3ccc(Oc4ccccc4)cc3)n2)c1 [GW663929] here?
A: 48%

Q: And the “%Inh” value [2]?
A: 35%

Q: And the “%Inh” value [3]?
A: 81%

Q: What about the “%Inh” value [4] of the same compound?
A: 38%

Q: What about the “%Inh” value [5] of the same compound?
A: 0%

Q: And the “%Inh” value [6]?
A: 3%

Q: What about the “%Inh” value [7] of the same compound?
A: 35%

Q: And the “%Inh” value [8]?
A: 50%

Q: And the “%Inh” value [9]?
A: 13%

Q: What about the “%Inh” value [10] of the same compound?
A: 16%

Q: What about the “%Inh” value [11] of the same compound?
A: 0%

Q: And the “%Inh” value [12]?
A: 10%

Q: And the “%Inh” value [13]?
A: 8%

Q: And the “%Inh” value [14]?
A: 0%

Q: And the “%Inh” value [15]?
A: 31%

Q: What about the “%Inh” value [16] of the same compound?
A: 16%

Q: What about the “%Inh” value [17] of the same compound?
A: 80%

Q: And the “%Inh” value [18]?
A: 0%

Q: What about the “%Inh” value [19] of the same compound?
A: 0%

Q: What about the “%Inh” value [20] of the same compound?
A: 0%
